Screening results (PubChem)
UCHL1 inh = blocks human UCHL1 ubiquitin-rhodamine cleavage. P09936. purified UCHL1, Ub-rhodamine cleavage fluorescence. 47,000 compounds, 0.2% hits. inhibition, % at 20 µM
Target sequence (P09936 whole entry, looked up): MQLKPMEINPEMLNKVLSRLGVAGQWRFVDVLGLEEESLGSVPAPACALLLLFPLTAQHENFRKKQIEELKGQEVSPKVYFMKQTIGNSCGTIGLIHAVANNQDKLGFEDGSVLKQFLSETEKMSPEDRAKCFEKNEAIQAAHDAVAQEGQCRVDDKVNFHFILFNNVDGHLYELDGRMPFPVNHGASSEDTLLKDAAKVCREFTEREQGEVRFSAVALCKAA
USP7 block = inhibitors of human USP7 deubiquitinase. Q93009. purified USP7, Ub-rhodamine cleavage fluorescence. inhibition, % at 20 µM. 47,000 compounds, 0.3% hits. AID 1645854
USP8 inh = inhibitors of human USP8 deubiquitinase | P40818 | purified USP8, Ub-rhodamine cleavage fluorescence, 30 min | inhibition, % at 20 µM | 47,000 compounds, 4.2% hits | AID 1645853
USP10 block = inhibitors of human USP10 deubiquitinase. inhibition, % at 20 µM. purified USP10, Ub-rhodamine fluorescence, 60 min. 47,000 compounds, 1.1% hits. Q14694
An asterisk follows results filed as active. A selection: hits, their analogues and other compounds. The true share with any hit is near 4.6%. No stated cut-off is given here; in the data, active means inhibition above about 30%; inactive means the rest.

SMILES	UCHL1 inh	USP7 block	USP8 inh	USP10 block
CN1[C@@H](CCC(=O)N2CCN(c3ccccn3)CC2)CNC(=O)[C@@H]2[C@H]1CCN2Cc1ccc(O)cc1	17.2	-13.6	72.7*	-1.7
Nc1c(C(=O)c2ccco2)sc2c1c(=O)[nH]c(=O)n2Cc1ccc2c(c1)OCO2	-4.3	-4.1	53.7*	-7.5
COc1ccc(C(=O)NC(Cc2ccccc2)c2nc3ccccc3[nH]2)c(OC)c1 (stereo not drawn)	18.9	-4.8	95.4*	18.3
O=S(=O)(c1ccccc1)c1nnn2c1nc(Nc1ccc(F)cc1)c1ccccc12	2.4	7.7	52.1*	9.9
Oc1ccc(Br)cc1CNc1ccc(F)cc1	6.1	-80.3	84.6*	7.5
COc1ccc(/C=C/C(=O)Nc2ccc3nc(N4CCN(c5ncccn5)CC4)cc(C)c3c2)cc1	-3.6	2.0	88.3*	15.8
Cc1cn[nH]c1C1CCN(C(=O)c2ccc3oc(=O)n(C)c3c2)C1 (stereo not drawn)	-1.2	-2.1	-4.5	0.2
CCn1cc2c(n1)c(=O)n(Cc1ccccc1)c(=O)n2CC(=O)Nc1ccc(OC)cc1	4.3	9.9	68.3*	47.0*
COC(=O)CSc1nnc(-c2ccccc2O)n1Cc1ccccc1	0.1	-0.9	37.4*	1.6
Cc1cc(N2CCN(c3ncccn3)CC2)nc2ccc(NC(=O)c3cccnc3)cc12	4.5	-1.7	0.5	-6.3
O=C(Cn1cnc(-c2noc(-c3ccccc3)n2)c1)Nc1ccccc1	29.3	18.0	89.8*	42.0*
O=C(Cn1cnc(-c2noc(-c3cccc(F)c3)n2)c1)Nc1ccccc1	6.3	5.2	64.5*	27.5
Cc1cccc(NC(=O)c2cnc(N3CCCCC3)c3ccccc23)n1	0.4	-7.3	36.0*	-2.7
Fc1ccccc1-c1nc(-c2ccncc2)ncc1-c1nnnn1-c1ccccc1	2.3	-6.6	10.2	1.8
CCc1cccc(C)c1NC(=O)Cn1c(C(C)NC(=O)c2ccc(C)cc2)nc2ccccc21 (stereo not drawn)	3.3	11.6	75.1*	44.5*
O=C(c1ccccc1)N1C[C@H]2CCN(S(=O)(=O)c3cccc(C(F)(F)F)c3)C[C@H]21	-1.1	-8.2	-0.3	-1.3
Cc1cc2n(n1)C(c1ccccc1O)Nc1ccccc1-2 (stereo not drawn)	3.3	-2.2	2.8	7.3
COc1cc(O)c2c(=O)c(-c3ccc(O)cc3)coc2c1	9.6	0.2	34.9*	-0.1
CCS(=O)(=O)N1CCCc2ccc(NS(=O)(=O)c3ccc(C)c(C)c3)cc21	9.2	16.3	20.3	4.0
COc1ccc(NC(=O)CN2CCC3(CC2)CN(C(C)=O)Cc2cc(C)ccc2O3)cc1	-3.6	-2.8	-129.7	-0.1
COC(=O)C1=CC=COc2oc3cc(C)cc(O)c3c(=O)c21	-4.0	-8.6	-29.0	-2.4
COc1ccccc1Nc1ncc(C(=O)N(C)Cc2ccccc2)c2ccccc12	-2.7	-25.9	68.8*	-5.7
CN(c1cccc(Cl)c1)S(=O)(=O)c1cccc(C(=O)OCC(=O)N(Cc2ccccc2)C(C)(C)C)c1	5.6	10.9	2.4	1.5
Cc1cccnc1NC(=O)c1noc2c1CCc1sccc1-2	-0.6	4.4	3.5	2.4
Cc1ccccc1-c1noc(-c2cccn(CC(=O)Nc3ccccc3F)c2=O)n1	-4.3	13.0	75.7*	-6.5
SMILES	UCHL1 inh	USP7 block	USP8 inh	USP10 block
O=C(Nc1ccccn1)c1noc2c1CCc1sccc1-2	-1.3	-2.6	88.5*	4.9
COc1cccc(CNC(=O)c2nc3c(s2)CCNCC3)c1	-3.2	-5.3	53.7*	-5.8
Nc1ncc2c(n1)CCN(c1ccc([N+](=O)[O-])cc1)C2	-0.5	0.1	-32.2	2.4
CCCn1c(-c2ccc(OC)cc2)nc2ccccc21	1.6	-7.7	3.6	0.4
CCOc1ccc(C2/C(=C(\O)c3ccccc3)C(=O)C(=O)N2c2nc3ccc(F)cc3s2)cc1 (stereo not drawn)	21.2	72.0*	-28.4	24.0
Cc1nn(Cc2ccccc2)c2sc(C(=O)Nc3nc4ccccc4[nH]3)cc12	3.5	10.0	83.6*	19.9
Cc1cc2n(n1)CCC(=O)N2C(C)C(=O)NCc1cccc(F)c1 (stereo not drawn)	-1.8	0.1	2.1	0.2
COc1ccc(CNC(=O)c2ccccc2NC(=O)c2ccccc2F)cc1	0.1	-4.1	3.3	2.3
Cc1ccc(-n2nnc(C(=O)Nc3ccc(C)c(C)c3)c2C)cc1	1.6	7.8	39.6*	4.4
COc1ccccc1Nc1ncc(C(=O)NCCc2ccc(Cl)cc2)c2ccccc12	0.2	23.2	37.3*	7.8
C[C@@H](C(=O)Nc1ccc2c(c1)OCO2)n1c(=O)[nH]c2ccccc2c1=O	2.7	4.7	84.5*	8.9
COc1ccccc1CNc1nnc(-c2nc(C3CC3)no2)c2ccccc12	7.6	1.2	13.6	6.6
CN1[C@@H](CCC(=O)N2CCC(O)CC2)CNC(=O)[C@@H]2[C@H]1CCN2Cc1cccc(OC(F)(F)F)c1	4.2	-21.7	35.5*	-1.5
FC(F)(F)c1cnc(/C=C/Nc2cccc(Oc3ncc(C(F)(F)F)cc3Cl)c2)c(Cl)c1	-3.4	0.4	74.5*	-6.0
CN1C(=O)N(CC(=O)N2CCCC2c2cncc(-n3ccnc3)n2)C(=O)C12CCCCC2 (stereo not drawn)	0.9	-0.9	35.6*	0.0
CC(C)(C)OC(=O)N[C@@H]1CC[C@H](O)[C@@H](N2CCc3ccccc3C2)[C@@H]1O	-0.8	0.9	0.0	0.5
Cc1ccc2cc(-c3noc(CCC(=O)N4CCCC4)n3)c(=O)[nH]c2c1	0.2	3.4	1.9	-0.5
COc1ccc(CNC(=O)C2c3ccccc3CCN2C(=O)C2CC2)cc1 (stereo not drawn)	0.0	-58.8	0.4	1.5
Nc1ccc(F)c(NS(=O)(=O)c2ccccc2)c1	30.8*	11.7	72.2*	-1.8
O=C(NC(Cc1ccccc1)c1nc2ccccc2[nH]1)c1ccc(-n2cnnn2)cc1 (stereo not drawn)	3.0	-1.9	42.5*	1.5
CN(C(=O)c1ccc(S(=O)(=O)N(C)C)cc1)c1ccc2ccccc2c1	-1.5	-1.5	0.2	-1.4
COc1ccc(NC(=O)Cn2c(=O)n(CCC(=O)N3CC=C(c4ccccc4)CC3)c(=O)c3ccccc32)cc1Cl	0.3	1.7	0.0	3.0
Cn1cc(CN[C@H]2[C@H](O)[C@H](O)C[C@@H]2c2ccccc2)cn1	-0.6	1.5	5.6	0.8
CCc1ccc(NC(=O)CSc2[nH]c(=O)c(C(=O)O)cc2C#N)cc1	-4.5	0.8	54.5*	-2.1
Cc1ccc(NC2=NC(c3ccccc3)(C(F)(F)F)C(C#N)=C3C=CC=CN23)cc1 (stereo not drawn)	-0.6	1.8	63.0*	-17.4
COc1ccccc1N(C(=O)c1ccco1)C(C(=O)NC1CCCC1)c1cccnc1 (stereo not drawn)	0.5	1.3	18.5	-0.2
Cc1ccc(NC(=O)C2C3C=CC4(O3)C2C(=O)N(C2CCCCC2)C4C(=O)NC2CCCCC2)cc1C (stereo not drawn)	1.4	-155.4	-0.5	3.3
Cc1ccc(C(=O)c2cn(CC(=O)Nc3ccc(C(C)C)cc3)c3ccc(C)cc3c2=O)cc1	-5.9	-1.3	-1.2	-1.6
